Pf Dd2 growth = inhibitors of Plasmodium falciparum Dd2 growth; P. falciparum Dd2 growth, SYBR Green, 72 h; Potency, µM (series often up to 28.9 µM), actives largely listed as inhibitors; 120,000 compounds, 4.3% hits; AID 1347417; active means well fitted inhibition curve with a large enough effect; further: nearly all actives have a fitted effect of over 65% in size
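Readout: SYBR Green fluorescence, 485 nm excitation, 535 nm emission, after ~16 h lysis at 37C. Before that, Dd2-infected red cells (2.5% hematocrit) grew 72 h with compound, 29 uM top final concentration.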
Of the large screens only hits and unclear results are named; the others gave an inactive call. This excerpt belongs to a sample that is enriched for hits.

O=C(Cc1cccc(F)c1)N1CCN(C(=O)c2nnn3c2COC(c2ccccc2)C3)CC1 (centres undefined)	none
COc1ccc(C2Cn3cnc(C(=O)N4CCC(C(=O)Nc5ccccc5OC)CC4)c3CO2)cc1 (centres undefined)	Pf Dd2 growth 10µM
Cc1ccc(NC(=O)N2CCC(CCN)CC2)cc1F	none
NC(=O)[C@@H]1CCCN1CC[C@H]1CN(C(=O)C2CCCC2)CC[C@H]1CC(=O)O	none
CN(Cc1cccnc1)C(=O)CCC1CCCN(S(=O)(=O)c2ccccc2)C1 (centres undefined)	none
O=C(c1ccc(Cl)nc1)N1CCC(N2CC3CCCN3C2=O)CC1 (centres undefined)	none
COc1ccc(NC(=O)c2nnn(CC(=O)Nc3cc(C)cc(C)c3)c2N)c(OC)c1	none
COc1cccc(Nc2cc3c(cn2)CN(Cc2cccnc2)CCN3)c1	none
Cn1cccc1C(=O)N1CCC(N2C(=O)C(O)C23CCCCC3)CC1 (centres undefined)	none
COc1ccc2cc1Nc1ccc(cc1)C[C@H](NCC1CC1)C(=O)N(C)[C@@H](C(=O)NCc1ccccc1)C2	none
CCC1(O)CCC12CCN(C(=O)c1cccnc1)CC2 (centres undefined)	none
c1ccc(Nc2cc3c(cn2)NCCN(Cc2ccccn2)C3)cc1	none
O=C(c1ccc2c(c1)OC(F)(F)O2)N1CC2(Cc3ccccc3NC2=O)C1	none
CCc1cccc(-n2c(=O)c3cccnc3n2CC(=O)NCc2ccccc2)c1	Pf Dd2 growth 1µM
Cc1ccc(Cn2cc(S(=O)(=O)c3ccccc3)c(=O)c3cc(F)c(N4CCOCC4)cc32)cc1	Pf Dd2 growth 10µM
COC(=O)[C@@H](Cc1cccnc1)NC(=O)[C@H]1CN(C(=O)c2cccnc2)CCN1S(=O)(=O)c1ccccc1	none
O=C(COc1ccccc1)N[C@@H]1C[C@H](Cn2cc(C3CC3)nn2)[C@@H](O)[C@H]1O	none
O=C(c1ccc2c(Cl)c3c(nc2c1)CCCC3)N1CCN(c2ccccc2)CC1	none
COc1ccc(-c2ccccc2NC(=O)C2CCCN2S(C)(=O)=O)cc1 (centres undefined)	none
COc1ccc(C(=O)NCCn2cccc2-c2nc(-c3ccccc3)no2)cc1F	Pf Dd2 growth 5µM
Cc1c(C(=O)NC2CC(c3nnc(CO)n3C3CC3)C2)n(C)c2c(C)cccc12 (centres undefined)	none
CN1CCC(N2CCN(S(=O)(=O)c3cccs3)CC2)C1=O (centres undefined)	none
CCOc1ccc(C2Cn3nnc(-c4nc(-c5ccc(OC)c(F)c5)no4)c3CO2)cc1 (centres undefined)	none
Cc1cc(F)ccc1CN1CCC(CO)(CN2CCCC2)CC1	none
Cc1ccc(CC(=O)NCc2nnc3cc(-c4nc(C(C)C)no4)ccn23)cc1	none
CCOC(=O)C1=C(C)N=C2SC=C(CC(=O)N3CCCC3)N2C1c1ccc(Cl)cc1 (centres undefined)	none
CC(=O)N1CCc2ccc(C(=O)NC3CCCCCC3)cc21	none
Oc1ccccc1CN1CCNc2cnc(OCc3cccnc3)cc2C1	none
Cc1ccc(C)c(CN2CCn3c(nn(CCCOc4ccc(F)cc4)c3=O)C2=O)c1	none
COCCCN1C(=O)c2[nH]nc(-c3ccccc3O)c2C1c1ccc(OCc2ccccc2)cc1 (centres undefined)	Pf Dd2 growth 8.9µM
COc1ccc(CCNc2ncnc3c2c(-c2ccccc2)cn3-c2ccc(Cl)cc2)cc1OC	none
COc1ccc(CNC(=O)[C@@H]2CCC[C@@H](NC(=O)c3ccc(C#N)cc3)CN(C)C(=O)C2)cc1	none
Cc1cccc(CCNC(=O)C2N(C(C)C)C(=O)C23CCCC3)c1 (centres undefined)	none
O=C(CC1COCCN1)N(CCc1c[nH]c2ccccc12)C1CCCCC1 (centres undefined)	Pf Dd2 growth 8.9µM
O=C(c1cccs1)N1CCC2(CC1)CC(Cc1ccc(F)cc1)CCO2 (centres undefined)	none
CCOC(=O)CCNC(=O)N1CCCC(c2nc(C(C)C)no2)CCNC(=O)CC1 (centres undefined)	none
CCn1cc(S(=O)(=O)N2CCC3(CCCN(CC4CC4)C3=O)C2)cn1 (centres undefined)	none
CCOC(=O)c1c(C)oc2nc(C)nc(NCCCN3CCN(c4cc(Cl)ccc4C)CC3)c12	none
CCc1ccccc1NC(=O)N1CCc2c([nH]c3ccccc23)C1c1ccc(C)cc1 (centres undefined)	none
O=C(NC1CCCCC1)N1CCC(c2noc(C3CC3)n2)C1 (centres undefined)	none
Cc1ccccc1Nc1c(-c2ccc(N3CCOCC3)cc2)nc2ccc(Cl)cn12	Pf Dd2 growth 8.9µM
O=C1NCc2ccccc2CC12CCCN2Cc1ccccc1Cl (centres undefined)	none
O=C(O)c1ccc2nc(-c3cc4cc(F)ccc4oc3=O)[nH]c2c1	none
Cc1cccc(C)c1NC(=O)C1CCN(S(=O)(=O)c2cccc3nsnc23)CC1	none
O=C(CN1C(=O)CCC1=O)N1CCC(CCOc2ccccc2F)C1 (centres undefined)	none
CCOc1ccc(NC(=O)c2cc3cc4cc(OC)ccc4nc3s2)cc1	none
COc1cccc(CN2CCC(N3Cc4cnc(C)n4C3=O)CC2)c1	none
COc1ccc(CCNC(=O)c2cc3cn(C(C)C)cc3s2)cc1OC	Pf Dd2 growth 8.9µM
CCCn1cc(-c2ccncc2)cc1C(=O)NCc1ccc(C)o1	none
O=C1NCc2ccccc2CC12CCCN2Cc1cnc2ccccc2c1 (centres undefined)	Pf Dd2 growth 8.91µM
Oc1ccccc1CN1CCNc2cc(Nc3cccnc3)ncc2C1	Pf Dd2 growth 8.9µM
C[C@@H]1CN(C(=O)c2coc(COc3cccc(F)c3)n2)C[C@H](C)O1	none
CCOc1ccc(-c2cccc3c2CCNC3)cc1C(N)=O	none
Cc1cccc(C(=O)NCc2nnc3cc(-c4nc(C(C)C)no4)ccn23)c1	Pf Dd2 growth 10µM
COc1ccc(C(=O)NC[C@@H]2C=C(C)[C@H](CC(=O)O)C[C@H]2C(C)C)cc1	none
CC(C)CN(CC1CN(C(=O)Nc2cccc(Cl)c2)CCO1)C(=O)c1ccc(F)cc1 (centres undefined)	none
COc1ccc2nc([C@H]3CCN(C4CCN(C(C)=O)CC4)C3)[nH]c2c1	none
CN(C)C(=O)c1c(NC(=O)c2ccccc2F)sc2c1CCCC2	none
COc1ccc(C(=O)N2CCCCCCN(C)C(=O)[C@@H]3CCC[C@@H]32)cn1	none
Cc1ccc(-c2nnc(Nc3ccc(F)cc3)c3ccccc23)cc1S(=O)(=O)N1CCN(C)CC1	Pf Dd2 growth 10µM
CN1CCN(C)C2(CCN(C(=O)c3cn4cc(Cl)ccc4n3)CC2)C1	none
Cc1ccc(-c2nnc(Nc3cccc(O)c3)c3ccccc23)cc1S(=O)(=O)N1CCOCC1	none
O=C(Cc1c[nH]c2ncc(-c3ccccc3Oc3ccccc3)cc12)NCc1cccnc1	none
O=[S+]1([O-])NCC2(CCN(Cc3cccc4ccccc34)CC2)Nc2ccccc21	none
COc1ccc(C(=O)NCc2ccnc3[nH]ccc23)cc1	none
O=C(CC1COCCN1)N(Cc1cccnc1)Cc1cccnc1 (centres undefined)	none
COc1cccc(N2CC(C(=O)NCCOc3ccccc3)NC2=O)c1 (centres undefined)	none
Cc1cc(OCC(O)CN2CCN(c3cccc(Cl)c3)CC2)ccc1Cl (centres undefined)	none
COc1cccc(-c2ccccc2NC(=O)C2CCN(Cc3ccc(F)cc3)CC2)c1	Pf Dd2 growth 7.9µM
CS(=O)(=O)N1CCC(C2CCN(C(=O)c3ccc4[nH]ccc4c3)C2)CC1 (centres undefined)	none
Cc1ccc(C(=O)Nc2ccc(S(=O)(=O)N(Cc3ccccc3)c3ccccc3)cc2)cc1	none
CCCCN1C(=O)c2[nH]nc(-c3ccccc3O)c2C1c1ccc(C(C)(C)C)cc1 (centres undefined)	Pf Dd2 growth 2.8µM
